From PubChem BioAssay AID1159580 (chemical genetic matrix, 2015)
The whole screen tested about 5,500 compounds, of which about 2,000 (36%) were called active. Roughly 18% stayed inconclusive and do not appear here. No stated cut-off is given here; in the data, active means normalized growth mostly below about 0.91 (no sharp cut-off); inconclusive means no clear call, values can overlap the other calls; inactive means mostly above about 0.92. The list shows a part of the results.

Assay: chemical genetic growth profiling, strain panel (AID 1159580);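 further: tested at 20 µM; growth read once vehicle control cultures reached saturation at 30 °C; 1 = growth at the plate median or of vehicle wells; lower values mean less growth of the strain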
Settings: growth OD
[1] = S. cerevisiae deletion strains, locus YBR229C, strain ROT2, hits give low values
[2] = S. cerevisiae deletion strains, locus YDL101C, strain DUN1, hits give low values
[3] = S. cerevisiae deletion strains, locus YDR150W, strain NUM1, hits give low values
[4] = S. cerevisiae deletion strains, locus YEL061C, strain CIN8, hits give low values
[5] = S. cerevisiae deletion strains, locus YHR030C, strain SLT2, hits give low values
[6] = S. cerevisiae deletion strains, locus YJR043C, strain POL32, hits give low values
[7] = S. cerevisiae deletion strains, locus YLR039C, strain RIC1, hits give low values
[8] = S. cerevisiae deletion strains, locus YLR262C, strain YPT6, hits give low values
[9] = S. cerevisiae deletion strains, locus YMR263W, strain SAP30, hits give low values
[10] = S. cerevisiae deletion strains, locus YMR307W, strain GAS1, hits give low values
[11] = S. cerevisiae deletion strains, locus YPL055C, strain LGE1, hits give low values

Measured: normalized growth

Cc1cc(I)c(C)cc1I
inactive: S. cerevisiae deletion strains, locus YAL013W, strain DEP1, hits give low values 1.01 | [1] 0.989 | S. cerevisiae deletion strains, locus YCL061C, strain MRC1, hits give low values 0.994 | [2] 1.02 | S. cerevisiae deletion strains, locus YDL134C, strain PPH21, hits give low values 0.986 | [3] 1.04 | [4] 0.966 | S. cerevisiae deletion strains, locus YGR078C, strain PAC10, hits give low values 1 | [5] 0.805 | S. cerevisiae deletion strains, locus YHR087W, strain rtc3, hits give low values 0.979 | [6] 0.994 | S. cerevisiae deletion strains, locus YJR075W, strain HOC1, hits give low values 0.976 | [7] 0.955 | S. cerevisiae deletion strains, locus YLR058C, strain SHM2 (second series), hits give low values 0.992 | S. cerevisiae deletion strains, locus YLR085C, strain ARP6, hits give low values 0.953 | [8] 0.872 | S. cerevisiae deletion strains, locus YML094W, strain GIM5, hits give low values 0.95 | S. cerevisiae deletion strains, locus YMR219W, strain ESC1, hits give low values 1 | [9] 0.976 | [10] 0.7 | S. cerevisiae deletion strains, locus YNL153C, strain GIM3, hits give low values 0.984 | S. cerevisiae deletion strains, locus YNL298W, strain CLA4 (second series), hits give low values 0.935 | S. cerevisiae deletion strains, locus YNL322C, strain KRE1, hits give low values 1 | S. cerevisiae deletion strains, locus YNR030W, strain Alg12, hits give low values 0.943 | [11] 0.966 | S. cerevisiae deletion strains, locus YPL241C, strain CIN2, hits give low values 0.978 | S. cerevisiae deletion strains, locus YPR135W, strain CTF4, hits give low values 0.925

CCC/C=C1\OC(=O)C2=C1CCC=C2
active: S. cerevisiae deletion strains, locus YGL086W, strain mad1, hits give low values 0.929 | S. cerevisiae deletion strains, locus YKL009W, strain mrt4, hits give low values 0.868
inactive: S. cerevisiae deletion strains, locus YBR021W, strain FUR4, hits give low values 0.967 | [1] 1.01 | S. cerevisiae deletion strains, locus YCL029C, strain bik1, hits give low values 0.978 | S. cerevisiae deletion strains, locus YDL035C, strain GPR1, hits give low values 0.952 | S. cerevisiae deletion strains, locus YDL074C, strain BRE1, hits give low values 0.945 | [2] 0.984 | S. cerevisiae deletion strains, locus YDL185W, strain tfp1, hits give low values 0.986 | S. cerevisiae deletion strains, locus YDL192W, strain arf1, hits give low values 0.972 | S. cerevisiae deletion strains, locus YDR101C, strain arx1, hits give low values 0.949 | [3] 1.02 | S. cerevisiae deletion strains, locus YDR162C, strain NBP2, hits give low values 0.993 | S. cerevisiae deletion strains, locus YDR318W, strain mcm21, hits give low values 0.998 | S. cerevisiae deletion strains, locus YDR388W, hits give low values 0.978 | S. cerevisiae deletion strains, locus YDR502C, strain sam2, hits give low values 0.957 | [4] 1 | S. cerevisiae deletion strains, locus YER110C, hits give low values 0.971 | S. cerevisiae deletion strains, locus YER155C, strain BEM2, hits give low values 1.03 | S. cerevisiae deletion strains, locus YER167W, strain BCK2, hits give low values 0.998 | S. cerevisiae deletion strains, locus YGL078C, strain dbp3, hits give low values 0.963 | S. cerevisiae deletion strains, locus YGL248W, strain PDE1, hits give low values 0.975 | S. cerevisiae deletion strains, locus YGR135W, strain pre9, hits give low values 0.965 | S. cerevisiae deletion strains, locus YGR252W, strain gcn5, hits give low values 0.974 | [5] 1.02 | S. cerevisiae deletion strains, locus YHR079C, strain IRE1 (second series), hits give low values 0.987 | S. cerevisiae deletion strains, locus YHR094C, strain hxt1, hits give low values 0.982 | S. cerevisiae deletion strains, locus YHR129C, strain ARP1, hits give low values 0.989 | S. cerevisiae deletion strains, locus YHR200W, strain rpn10, hits give low values 0.986 | S. cerevisiae deletion strains, locus YIL066C, strain RNR3, hits give low values 0.97 | S. cerevisiae deletion strains, locus YIL073C, strain SPO22, hits give low values 0.93 | S. cerevisiae deletion strains, locus YIL125W, strain kgd1, hits give low values 0.973 | S. cerevisiae deletion strains, locus YIR030C, strain dcg1, hits give low values 0.988 | S. cerevisiae deletion strains, locus YJL095W, strain BCK1, hits give low values 0.968 | S. cerevisiae deletion strains, locus YJL134W, strain LCB3, hits give low values 1.01 | S. cerevisiae deletion strains, locus YJL168C, strain set2, hits give low values 0.986 | S. cerevisiae deletion strains, locus YJL187C, strain SWE1 (second series), hits give low values 0.99 | [6] 0.956 | S. cerevisiae deletion strains, locus YKL068W, hits give low values 0.994 | S. cerevisiae deletion strains, locus YKL085W, strain MDH1 (second series), hits give low values 0.958 | S. cerevisiae deletion strains, locus YKL085W, strain MDH1, hits give low values 0.958 | S. cerevisiae deletion strains, locus YKR001C, strain vps1, hits give low values 0.963 | [7] 0.848 | S. cerevisiae deletion strains, locus YLR058C, strain SHM2, hits give low values 1 | S. cerevisiae deletion strains, locus YLR102C, strain apc9, hits give low values 0.988 | [8] 0.816 | S. cerevisiae deletion strains, locus YLR268W, strain sec22, hits give low values 0.953 | S. cerevisiae deletion strains, locus YLR330W, strain CHS5, hits give low values 1.01 | S. cerevisiae deletion strains, locus YLR342W, strain FKS1 (second series), hits give low values 0.97 | S. cerevisiae deletion strains, locus YLR371W, strain rom2, hits give low values 0.998 | S. cerevisiae deletion strains, locus YLR418C, strain cdc73, hits give low values 0.959 | S. cerevisiae deletion strains, locus YML016C, strain PPZ1, hits give low values 1 | S. cerevisiae deletion strains, locus YML032C, strain rad52, hits give low values 1 | S. cerevisiae deletion strains, locus YML124C, strain tub3, hits give low values 0.987 | S. cerevisiae deletion strains, locus YMR078C, strain ctf18, hits give low values 0.959 | S. cerevisiae deletion strains, locus YMR223W, strain ubp8, hits give low values 0.979 | [9] 1 | [10] 1.02 | S. cerevisiae deletion strains, locus YNL067W, strain RPL9B, hits give low values 0.965 | S. cerevisiae deletion strains, locus YNL233W, strain BNI4, hits give low values 0.992 | S. cerevisiae deletion strains, locus YNL250W, strain rad50, hits give low values 1.01 | S. cerevisiae deletion strains, locus YNL271C, strain bni1, hits give low values 0.971 | S. cerevisiae deletion strains, locus YNL298W, strain CLA4, hits give low values 0.959 | S. cerevisiae deletion strains, locus YNL307C, strain MCK1, hits give low values 0.969 | S. cerevisiae deletion strains, locus YNR052C, strain pop2, hits give low values 1.01 | S. cerevisiae deletion strains, locus YOL012C, strain htz1 1.31 | S. cerevisiae deletion strains, locus YOL147C, strain pex11, hits give low values 0.986 | S. cerevisiae deletion strains, locus YOR061W, strain CKA2, hits give low values 0.996 | S. cerevisiae deletion strains, locus YOR069W, strain VPS5, hits give low values 0.998 | S. cerevisiae deletion strains, locus YOR136W, strain idh2, hits give low values 0.98 | S. cerevisiae deletion strains, locus YOR144C, strain elg1, hits give low values 0.987 | S. cerevisiae deletion strains, locus YOR184W, strain ser1, hits give low values 0.926 | S. cerevisiae deletion strains, locus YOR316C, strain cot1, hits give low values 0.976 | [11] 0.969 | S. cerevisiae deletion strains, locus YPR119W, strain clb2, hits give low values 0.983 | S. cerevisiae deletion strains, locus YPR141C, strain kar3, hits give low values 0.977 | S. cerevisiae deletion strains, locus YPR163C, strain tif3, hits give low values 0.97 | S. cerevisiae deletion strains, locus YPR167C, strain met16, hits give low values 0.996 | S. cerevisiae deletion strains, strain wtn01, hits give low values 0.965 | S. cerevisiae strains, strain wild type, hits give low values 0.988
